# HTT aggregate = qHTS Multiplex Assay to Identify Dual Action Probes in a Cell Model of Huntington: Aggregate Formation (GFP). Potency, µM (doses to about 46.1 µM), inactives show at the highest dose activity change, negative = inhibition, actives largely listed as inhibitors. 1.1% of 220,000 active. PC12 HttQ103-GFP aggregates, Acumen cytometry, 40 h; also: % is scaled to controls: 0 for no effect and ±100 for the full control effect; nearly all actives have a fitted effect of over 60% in size
#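 PC12 cells with ecdysone-inducible HTT exon1 Q103-GFP, induced by 100 nM tebufenozide, given compounds in a concentration series. GFP aggregates (1–25 um, 6 SD above background) counted in lysates by laser-scanning cytometry, 488 nm excitation.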
# IDH1 R132H inh = qHTS for Inhibitors of mutant isocitrate dehydrogenase 1 (IDH1): qHTS | Isocitrate dehydrogenase [NADP] cytoplasmic (Homo sapiens), O75874 | IDH1-R132H enzyme, NADPH consumption, diaphorase/resazurin fluorescence | Potency, µM (doses to about 76.6 µM), for the others: at the top dose activity change, negative = inhibition, usual class: inhibitors | 0.093% of 390,000 active | AID 602179, 2012; also: % is scaled to controls: 0 for no effect and ±100 for the full control effect; nearly all actives have a fitted effect of over 65% in size
# Target sequence (O75874 whole entry R132H, stated change not applied): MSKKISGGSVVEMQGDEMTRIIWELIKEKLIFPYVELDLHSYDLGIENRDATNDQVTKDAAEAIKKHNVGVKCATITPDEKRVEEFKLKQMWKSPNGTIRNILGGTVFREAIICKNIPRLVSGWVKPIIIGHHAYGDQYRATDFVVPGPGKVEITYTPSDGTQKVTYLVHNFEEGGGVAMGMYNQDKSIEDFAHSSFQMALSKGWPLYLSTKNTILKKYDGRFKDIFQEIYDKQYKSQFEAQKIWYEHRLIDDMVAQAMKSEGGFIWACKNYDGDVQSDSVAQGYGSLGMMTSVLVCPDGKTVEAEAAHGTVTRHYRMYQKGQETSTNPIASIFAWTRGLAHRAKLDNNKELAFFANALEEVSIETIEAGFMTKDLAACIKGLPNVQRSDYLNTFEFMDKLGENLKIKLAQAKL
#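 IDH1-R132H (0.5 ug/mL) preincubated 30 min with compound, then NADPH (0.016 mM) and alpha-KG (2 mM) added; 80 min at RT, pH 7.5. Remaining NADPH coupled via diaphorase/resazurin to fluorescence (540/590 nm); concentration-response curves normalized to no-enzyme control.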
# HTT ATP protect = qHTS Multiplex Assay to Identify Dual Action Probes in a Cell Model of Huntington: Cytoprotection (ATP) | Potency, µM (series often up to 56.4 µM), inactives show cytoprotection (ATP increase), hits mostly activators | 0.14% of 230,000 active | PC12 HTT-Q103 induced, cytoprotection, ATP luminescence, 40 h; also: % of control where 0% means no effect; nearly all actives have a fitted effect of over 45% in size
#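 Rat PC12, Q103 Htt exon1-GFP fusion, ecdysone promoter; tebufenozide inducer 100 nM final; compound titration; qHTS, 1500 cells/well; ATPlite luminescent read.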
# AT treatment = qHTS Assay for Identifying a Potential Treatment of Ataxia-Telangiectasia. 0.19% of 320,000 active. Potency, µM (highest dose often 57.5 µM), for the others: at the top dose activation, usual class: activators. F2112 A-T fibroblasts, KAP-1 phosphorylation AlphaLISA; neocarzinostatin DNA damage 30 min before lysis. AID 485349, 2010; also: % of control where 0% means no effect; nearly all actives have a fitted effect of over 45% in size
#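 hTERT-immortalized A-T patient fibroblasts (F2112), 500 cells/well in OPTI-MEM, 1% FBS, got compounds for 60 min, then NCS for 30 min at 37C. Lysates were then assayed for phospho-KAP-1 by AlphaLISA (anti-pKAP1 donor, anti-KAP1 acceptor beads), 6 hr at 25C.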
# NPSR antag = qHTS Assay for Antagonists of the Neuropeptide S Receptor: cAMP Signal Transduction | Q6W5P4 | Potency, µM (highest dose often 38.3 µM), without a hit: at the top dose activity change, negative = inhibition, actives largely listed as inhibitors | CHO-NPSR cells, cAMP TR-FRET, antagonist mode | 1% of 220,000 active; also: % is scaled to controls: 0 for no effect and ±100 for the full control effect; nearly all actives have a fitted effect of over 50% in size
# The depositor's hits bear a star; ? = inconclusive; / = no result shown; [ ] = another dose, or the depositor's remark. Only some compounds are listed: those with a hit (about 1.1% of all), similar ones and a draw of the others. Calls follow the shape of the dose curve; as a rule, active = well fitted curve in the direction sought with a large enough effect; inconclusive = small, poorly fitted or top-dose-only effect, or another doubt; inactive = no such curve, though single readings can be large; an effect the other way counts as inactive or inconclusive. Potency is read from the fitted curve at half-maximal effect.
SMILES,HTT aggregate,IDH1 R132H inh,HTT ATP protect,AT treatment,NPSR antag
Cc1[nH]c2ccc(F)cc2c1CCN(Cc1cccnc1)C(=S)Nc1cccc(F)c1,-4.5%,0.5%,/,2.4%,10µM*
COC(=O)C1=C(C(=O)OC)[C@@H]2N(C)c3ccc(OC)cc3[C@@]23C[C@@H](C(=O)OC)N(S(=O)(=O)c2ccc4c(c2)OCCN4C)C3=N1,/,/,-10.0%[10 µM],/,/
Cc1cc(C)c2ccc(N)nc2c1O,8.91µM*,-7.1%,16.3%[1.9 µM],8.3%,-11.8%[46.1 µM]
Cc1nc(NCc2ccccc2)c2nc(-c3ccccc3)n(CC(C)(C)CN(C)C)c2n1,/,/,-28.0%,/,/
CC1Cc2ccccc2N1C(=O)CSc1nnc(NC(=O)Cc2cccs2)s1 (configuration not stated),0.4%,-10.7%,7.2%[10 µM],5.0%,12.6µM*
Oc1nc(Nc2cccc(Cl)c2)sc1/C=C1\C=Nc2ccccc21,8.91µM*,7.7%,6.8%[10 µM],-4.9%,-24.2%[46.1 µM]
O=C(NNC(=S)Nc1ccc(Cl)cc1)c1ccccc1OC(F)F,12.6µM*,1.4%,/,-2.0%,-0.3%
Cc1cccc(-n2ncc3c(N4CCCC4)ncnc32)c1,14.0%,3.7%,-158.9%[0.074 µM],-0.1%,-7.2%[46.1 µM]
O=C(c1cncc(Br)c1)N1CCc2ccccc2C1,10µM*,-0.4%,14.4%[10 µM],/,3.2%[46.1 µM]
CCCCCCSc1cccc(-c2nc3cc(C)ccn3c2NCc2ccccc2)c1,/,5.4%,/,20µM*,/
C[C@@H](COc1ccc(/C=C\c2ccccc2)cc1)[N+](C)(C)C,/,/,-15.8%[1.9 µM],/,/
O=[N+]([O-])c1cccc(C(F)(F)F)c1,/,/,-0.6%,/,/
Cn1nc(C(F)(F)F)c(C#N)c1N1CCN(c2ccccn2)CC1,-26.7%,4.1%,-11.5%,4.1%,-4.8%
CC1(C)OC2OC(C(=O)N/N=C/c3cc(Br)ccc3O)C3OC(C)(C)OC3C2O1 (configuration not stated),10µM*,5.8%,16.4%[10 µM],4.6%,1.2%
COc1cc2c3nnc(-c4ccccc4)c-3cn(Cc3ccccc3F)c2cc1OC,8.1%,0.9%,-2.3%[10 µM],3.6%,10µM*
COc1ccc(-c2c3c(=O)n(C)c(=O)n(C)c3cn2-c2ccc(O)cc2)cc1,-7.5%[9.22 µM],-25.0%,-20.5%[10 µM],31.6µM*,-14.7%
O=C(N/N=C/c1ccccc1OC(=O)c1ccc2c(c1)OCO2)c1ccccc1,5.01µM*,3.7%,-73.4%[10 µM],1.9%,-12.3%
COC(=O)N1C/C=C\C(c2ccc(OC)cc2)N(Cc2ccc(F)cc2)C(=O)C1 (configuration not stated),-22.8%[9.22 µM],9.7%,8.9%[10 µM],-16.1%,17.5%
COc1ccc(C(C(=O)NC2CCCCC2)N(Cc2cccs2)C(=O)Cc2c[nH]c3ccccc23)cc1OC (configuration not stated),19.1%,-1.5%,16.6%[10 µM],0.5%,-17.8%[46.1 µM]
CC(C)[C@]1(Cl)CC[C@@H]2[C@]3(C)CCC[C@@](C)(C(=O)O)[C@H]3C[C@H](Cl)[C@@]2(Cl)[C@H]1Cl,/,/,-2.9%[10 µM],/,/
CSc1cccc(NC(=O)/C=C/c2cccc(Cl)c2)c1,15.8µM*,3.9%,/,7.7%,-31.4%
Cc1nn2c(=O)cc(COC(=O)c3ccc(NC(=O)COc4ccc(Cl)cc4)cc3)nc2s1,/,-13.6%,/,/,/
Cn1c2ccccc2c2cc(C(=O)NNC(=O)CCl)sc21,15.8µM*,?,-35.2%,-1.2%,-18.2%
O=C1c2cccc(OCc3ccc(F)cc3)c2CCN1Cc1ccc(F)cc1,20µM*,-1.7%,30.5%[10 µM],1.1%,-16.4%
COc1ccc(-c2nn(-c3ccccc3)cc2C(=O)NC(=S)NNC(=O)c2ccncc2)cc1,10µM*,-5.6%,17.1%,-1.6%,-41.1%
SMILES,HTT aggregate,IDH1 R132H inh,HTT ATP protect,AT treatment,NPSR antag
CCN(CC)S(=O)(=O)c1ccc2c3c(cccc13)C(=O)N2,1.58µM*,10.6%,-5.0%,-0.2%,-3.6%[46.1 µM]
CCOC(=O)C1CCN(Cc2nc(-c3ccc(OC)c(OC)c3)no2)CC1,-4.7%,4.1%,-5.0%,0.3%,-10.3%[46.1 µM]
O[C@@H]1CC[C@H]2Cc3ccccc3N=C21,/,/,-13.7%,/,/
Cc1ccc(/C=C2\Oc3c(ccc(O)c3CN3CCN(CCO)CC3)C2=O)cc1,5.4%,5.7%,28.1%,-1.8%,10µM*
CN(C)C1C(=O)C(C(N)=O)=C(O)[C@@]2(O)C(=O)C3=C(O)c4c(O)ccc(Cl)c4[C@@H](O)C3C[C@@H]12 (some centres not stated),/,/,/,/,3.8%[46.1 µM]
CCCCCOc1ccc(C(=O)N(Cc2ccccc2)C2CCS(=O)(=O)C2)cc1 (configuration not stated),/,-10.4%,/,/,/
Cc1cc(C)n(-c2nc(NCCN(C)C)c3c4c(sc3n2)COC(C)(C)C4)n1,7.5%[9.22 µM],-4.5%,0.0%[10 µM],-11.5%,-13.0%
Cc1cccc(-c2nc(CCNC(=O)c3ccccc3Br)cs2)c1,/,14.9%,/,/,/
Cc1ccc(/C=N/Nc2cn[nH]c(=O)n2)o1,1.6%,-9.9%,?,2.2%,-15.5%
COc1cc2c3nnc(-c4ccc(F)cc4)c-3cn(Cc3ccccc3F)c2cc1OC,7.08µM*,0.1%,-120.9%,-0.1%,-16.0%
O=C(CNC(=O)c1ccc(Br)cc1)NCCc1nc2ccccc2[nH]1,8.2%,4.2%,-0.4%,-19.8%,3.7%[46.1 µM]
CN(C)C=Nc1ncc2c3ccccc3n(CCN(C)C)c2c1C#N,2.82µM*,0.9%,-28.5%[0.074 µM],-0.2%,-6.2%[46.1 µM]
S=C(Nc1ccccc1)c1ccccn1,-10.3%[9.22 µM],0.0%,-41.6%[10 µM],42.3%,3.98µM*
c1ccc2c(c1)CC/C2=N/Nc1nc2ccccc2[nH]1,-12.4%,13.4%,1.4%[10 µM],-4.1%,7.94µM*
O=C(CN1CCN(c2ccccn2)CC1)Nc1cccc(Br)c1,/,-7.2%,/,15.8µM*,/
